D2 ag-1 = agonists of human D2 dopamine receptor (beta-arrestin); DiscoveRx PathHunter D2 beta-arrestin, luminescence, 90 min; 100% = 57 uM dopamine signal; P14416; activation, % (no concentration beside the values); 360,000 tested, 0.084% active; in the data active = activation above about 40%; inconclusive = between about 15% and that limit
Target sequence (P14416 whole entry, looked up): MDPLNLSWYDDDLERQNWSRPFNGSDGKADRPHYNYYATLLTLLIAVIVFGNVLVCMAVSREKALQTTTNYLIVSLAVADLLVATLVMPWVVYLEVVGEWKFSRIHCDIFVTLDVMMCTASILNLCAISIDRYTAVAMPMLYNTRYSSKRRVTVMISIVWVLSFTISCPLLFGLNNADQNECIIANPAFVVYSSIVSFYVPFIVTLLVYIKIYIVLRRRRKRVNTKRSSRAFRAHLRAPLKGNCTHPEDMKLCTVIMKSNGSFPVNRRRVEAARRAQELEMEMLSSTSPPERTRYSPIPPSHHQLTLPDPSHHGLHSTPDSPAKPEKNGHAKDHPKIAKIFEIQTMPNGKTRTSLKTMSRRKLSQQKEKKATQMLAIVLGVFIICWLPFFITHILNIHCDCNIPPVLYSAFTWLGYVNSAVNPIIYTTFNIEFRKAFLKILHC
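DiscoveRx PathHunter D2 beta-arrestin cells (2,100/well) attached overnight, then compound-stimulated 90 min at 37 C in HBSS/10 mM HEPES/0.1% Tween-20 buffer; beta-galactosidase complementation read by luminescence after 1 h at ambient temperature. Dopamine 57 uM final (EC100) as control.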
Anesthetic bind = binds horse apoferritin like a general anesthetic; Potency, µM (highest dose often 77.5 µM), most hits filed as inhibitors; apoferritin/1-aminoanthracene competitive binding, fluorescence; AID 485281; P02791; 350,000 tested, 0.074% active; active = well fitted inhibition curve with a large enough effect; inconclusive = small, poorly fitted or top-dose-only effect; inactive = no such curve, though single readings can be large or run the other way; note: nearly all actives have a fitted effect of over 20% in size
Target sequence (P02791 2-175 limits assumed): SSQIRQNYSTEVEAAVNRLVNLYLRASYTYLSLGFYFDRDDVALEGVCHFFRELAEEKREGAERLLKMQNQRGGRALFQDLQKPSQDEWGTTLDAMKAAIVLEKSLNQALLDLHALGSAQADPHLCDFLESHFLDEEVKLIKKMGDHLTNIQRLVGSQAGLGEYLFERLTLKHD
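Probe: 1-aminoanthracene (50% saturated, PBS). Protein: horse-spleen apoferritin, 10 uM. Incubation: 10 min, room temperature. Detection: 380 nm excitation, 535 nm emission. Analysis: normalized response, four-parameter Hill.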
D2 PAM-1 = positive allosteric modulators of human D2 dopamine receptor; potentiation, % (no concentration beside the values); P14416; DiscoveRx D2 beta-arrestin cells, luminescence, 90 min; 100% = 57 uM dopamine signal; AID 624464; 360,000 tested, 0.23% active; in the data active = potentiation above about 50%; inconclusive = mostly about 30% to 49%
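D2 cells co-treated with compound plus 50 nM dopamine (EC20) for 90 min at 37 deg C to detect potentiation. Beta-arrestin recruitment was read as enzyme-fragment luminescence after 1 h at ambient temperature. Full response was set by 57 uM dopamine.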
D2 PAM-2 = positively modulates the human D2 dopamine receptor allosterically; HEK293 T-REx D2, calcium flux, EC20 dopamine potentiation; AID 485347; 340,000 tested, 0.34% active; potentiation, % at 10 µM;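 active = potentiation over 3 SD above the plate norm, cut at about 30% in these data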
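Tetracycline-induced Hek293 Trex D2 cells, force-coupled to calcium, loaded with no-wash calcium dye. Compound added with 180 s kinetic read for agonism, then EC20 dopamine and a further 180 s read for potentiation.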
D2 antagonist = antagonists of human D2 dopamine receptor. P14416. HEK293 TREx D2 cells, calcium flux, dopamine EC80. inhibition, % at 10 µM. 340,000 tested, 2% active. AID 485344; in the data active = inhibition above about 30%; inactive = below that, where a call was filed
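Read-out: kinetic calcium fluorescence (1 cycle/s) in inducible HEK293 T-REx D2 cells after an EC80 dopamine addition that followed 180 s compound preincubation. Loss of the dopamine response indicates antagonism.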
D2 ag-2 = activates the human D2 dopamine receptor | HEK293 T-REx D2 cells, calcium flux agonist mode | P14416 | activation, % at 2 µM | 340,000 tested, 0.53% active | AID 485358;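 active = activation over 3 SD above normal in the single-dose calcium agonist read, cut at about 30% in these data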
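Calcium-flux readout, 1 cycle/sec over 180 s following compound pin transfer, in inducible HEK293 Trex D2 cells (force-coupled); dopamine controls included. Positive calcium responses during this window marked compounds as potential agonists.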
Each line names hits and unclear results; the compound was inactive in the other large screens. Most compounds without a hit are left out; they make up all but 2.5% or so of the library.

OC1(c2ccc3c(c2)OCO3)CCN(Cc2ccc(F)cc2)CC1	D2 antagonist 73
CC(Oc1ccccc1)C(=O)Nc1nnc(S(=O)(=O)N2CCCCC2)s1 (configuration not stated)	none (no result: D2 PAM-2, D2 antagonist, D2 ag-2)
COc1ccc(Cn2ccnc2SCC(=O)NC2CCCC2)cc1	Anesthetic bind 35.5µM
Cc1c2ccccc2nc2c(F)c(NCCO)c(F)c(F)c12	D2 PAM-1 inconclusive
S=C1SCN(Cc2ccccn2)CN1Cc1ccco1	Anesthetic bind inconclusive, D2 antagonist 36
NC(=O)NC(Cc1ccccc1)c1ccccc1 (configuration not stated)	none
CC1=CC(C)(C(Cl)Cl)C(C)=CC1=O (configuration not stated)	D2 PAM-2 70
O=C(NCc1cccnc1)c1cccc2c1C(=O)N(C1CCCCC1)C2	none
OCCN1CCN(C(c2cccs2)c2ccc3cccnc3c2O)CC1 (configuration not stated)	Anesthetic bind 32µM (no result: D2 ag-1, D2 PAM-1)
CCN1CCN(Cc2ccc(OCc3ccccc3)cc2)CC1	D2 PAM-2 31.7
N#Cc1cc(C(=O)c2ccccc2O)cn(-c2nccs2)c1=O	D2 ag-2 138
O=C(CCCC(=O)OCC(=O)c1ccc(F)cc1)Nc1cc(C(F)(F)F)ccc1Cl	Anesthetic bind inconclusive, D2 antagonist 46.9
CCN(Cc1ccccc1)C(c1cccs1)c1nnnn1C1CCCCC1 (configuration not stated)	none
CCOC(=O)C1=C(O)C(=O)N(c2ccc(S(N)(=O)=O)cc2)C1c1ccc([N+](=O)[O-])cc1 (configuration not stated)	none
c1ccc2oc(CCc3nc4ccccc4o3)nc2c1	none (no result: D2 antagonist, D2 ag-2)
COc1ccc(C(=O)Oc2cc(N)n(S(=O)(=O)c3ccc(C)cc3)n2)cc1	D2 antagonist 38.4
CN(C)S(=O)(=O)c1ccc2c(c1)C(CC(=O)O)OC2=O (configuration not stated)	none
O=C(Nc1ccccc1-c1ccccc1)NC1CC2CCCC(C1)N2Cc1ccc(F)cc1 (configuration not stated)	D2 antagonist 51.6
Cn1c2ccccc2c2ncn(CCCN3CCOCC3)c(=O)c21	D2 PAM-2 38
O=C(c1ccc(NS(=O)(=O)c2ccc(F)cc2)cc1)N1CCC1	D2 antagonist 42 (no result: Anesthetic bind)
CCOc1ccc(C(=O)Nc2ccccc2NC(C)=O)cc1OCC	D2 antagonist 103
CCOC(=O)N1CCN(C(=O)c2ccc(NS(=O)(=O)c3ccc(F)cc3)cc2)CC1	D2 PAM-1 inconclusive
COc1ccc(C(C)=O)cc1CC(=O)NCCCn1ccnc1	D2 PAM-2 34
Cc1ccc(OCC(O)Cn2c3ccccc3c3ccccc32)cc1 (configuration not stated)	none
CC(=O)Nc1cccc(NC(=O)C2CC(=O)N(C3CCCCC3)C2)c1 (configuration not stated)	none
O=C(Nc1cccc([N+](=O)[O-])c1)Nc1cnccn1	D2 ag-2 37.8
COc1ccc(NC(=O)N2CCC(C(=O)c3ccc(F)cc3)CC2)cc1	none
Cc1cc(C)cc(NC(=O)C(c2ccccc2)N2CCCC2)c1 (configuration not stated)	none
O=[N+]([O-])c1nn(-c2ccc3c(c2)OCCO3)n(O)c1=NCc1ccc(F)cc1Cl	none
CCOc1ccc2[nH]c(S(=O)(=O)CC)nc2c1Cl	none
Cc1cc(Cl)ccc1OCCCC(=O)NCCCn1ccnc1	D2 antagonist 36
COc1ccc(OC)c(NC(=O)CNC(=O)Cn2cnc3sc(C)cc3c2=O)c1	none
CN(c1ccccc1)S(=O)(=O)c1ccc(Cl)c(C(=O)NC2=NCCS2)c1	D2 PAM-2 31.3
COc1ccc(C2/C=C\CN(C(=O)C3CCCC3)CC(=O)N2Cc2ccc(F)cc2)cc1 (configuration not stated)	none
Cc1cc(OCCN2CCOCC2)nc2ccccc12	none
Cc1cccc(C(=O)NC(=S)NNC(=O)c2cccs2)c1	none
COc1ccc(S(=O)(=O)N2CCC(c3nc4ccccc4s3)CC2)cc1OC	none (no result: D2 ag-1, D2 PAM-1, D2 antagonist)
COc1ccc2oc(C(=O)OCC(=O)N3CCCCC3)c(C)c2c1	D2 antagonist 31 (no result: Anesthetic bind)
CC(/C=N/NC(=O)c1cccc(F)c1)=C\c1ccccc1	D2 antagonist 33
Cc1cc(NC(=O)CCC(=O)N(Cc2ccco2)C2(C(=O)NC3CCCC3)CCCCC2C)no1 (configuration not stated)	D2 antagonist 33.7
COc1ccc(C(C(=O)NC(C)(C)C)N(CCc2ccc(OC)c(OC)c2)C(=O)CCC(=O)Nc2cc(C)on2)cc1 (configuration not stated)	D2 antagonist 34.5 (no result: D2 PAM-2)
O=[N+]([O-])c1nn(-c2cccc(Cl)c2)n(O)c1=NCc1cccnc1	D2 ag-1 inconclusive, D2 PAM-1 59.0
CC(C)c1ccccc1-n1cc[nH]c1=S	none
N#CCSc1nc2ccccc2c2nc3ccccc3n12	D2 antagonist 33
N#Cc1c(Nc2ccccc2)c(C=O)c[nH]c1=O	none
CCCn1c(N)c(C(=O)NS(=O)(=O)c2ccc(C)cc2)c(=O)n(C)c1=O	none
CCOc1cccc2sc(N(CCN(C)C)C(=O)/C=C/c3cccs3)nc12	D2 antagonist 65.9
Cc1cc(NC(=O)Cn2c(=O)nc(-c3ccccc3F)c3cc(Cl)ccc32)ccc1Br	none (no result: D2 ag-1, D2 PAM-1, D2 antagonist)
O=C(O)c1ccc(S(=O)(=O)c2ccc3c(c2)C(=O)N(NC(=O)c2ccc(O)cc2)C3=O)cc1	none
CC(C)c1ccc2nc(N)sc2c1	Anesthetic bind inconclusive
O=C(NNC(=O)[C@@H]1CCCC[C@@H]1C(=O)O)Nc1ccccc1	none
CCOC(=O)c1c(C=O)c2ccccc2n1CC	none
CCOc1ccccc1OCC(=O)NCc1ccco1	none
CCC(=O)N1CCc2cc(S(=O)(=O)CCC(=O)Nc3ccc(CC)cc3)ccc21	none
O=C(CSc1nnc(CCc2nc3ccccc3[nH]2)n1-c1ccccc1)NCc1ccccc1	none
N#Cc1nc(-c2ccccc2F)oc1N1CCCCC1	none
CN(C)S(=O)(=O)c1ccc(Cl)c(NC(=O)CN2CCCCCC2)c1	D2 antagonist 34.0
CCOc1ccc(Oc2ccccc2NC(=O)C2=COCCO2)cc1	D2 antagonist 37.2 (no result: Anesthetic bind)
CC(C)N=c1scc(-c2ccco2)n1/N=C/c1ccc(O)c(O)c1	none
COc1ccc(-c2[nH]ncc2CN2CCC(C(=O)c3ccc(F)cc3)CC2)cc1	D2 antagonist 82.9
COc1cc(NC(=O)CSc2nc(C)c(C)c(C)n2)cc(OC)c1	D2 antagonist 48
CC(=O)NCC(=O)N(Cc1ccco1)C1(C(=O)NC2CCCCC2)CCCCC1	D2 antagonist 72.5
O=C(CN1C(=O)CCC1=O)NCC12CC3CC(CC(C3)C1)C2	Anesthetic bind inconclusive, D2 PAM-2 38

High-throughput results (PubChem)
